Source: PubChem BioAssay AID1159580 (chemical genetic matrix, 2015)
Where “and” joins values, the source holds several entries; their conditions need not be identical. Identical values can stand only once. Screen size: about 5,500 compounds; about 2,000 (36%) were called active. Another 18% or so got no clear call; they are omitted. Cut-off read from the data, not from the text of the source: active = normalized growth mostly below about 0.91 (no sharp cut-off); inconclusive = no clear call, values can overlap the other calls; inactive = mostly above about 0.92. This is one part of the list.

Test: chemical genetic growth profiling, strain panel (AID 1159580);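 note: tested at 20 µM; growth read once vehicle control cultures reached saturation at 30 °C; 1 = growth at the plate median or of vehicle wells; lower values mean less growth of the strain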
Settings: S. cerevisiae deletion strains, growth OD

Measured: normalized growth

O=C(O)c1cc(=O)c2c(OCC(O)COc3cccc4oc(C(=O)O)cc(=O)c34)cccc2o1
inactive: locus YAL013W, strain DEP1, hits give low values 1.01 | locus YAL021C, strain ccr4, hits give low values 0.964 | locus YAL026C, strain drs2, hits give low values 1.01 | locus YAL030W, strain snc1, hits give low values 0.996 | locus YBL061C, strain skt5, hits give low values 0.977 | locus YBR009C, strain hhf1, hits give low values 0.994 | locus YBR021W, strain FUR4, hits give low values 1.01 | locus YBR023C, strain chs3, hits give low values 0.992 | locus YBR171W, strain sec66, hits give low values 0.96 | locus YBR229C, strain ROT2, hits give low values 1.01 | locus YBR231C, strain swc5, hits give low values 0.963 | locus YBR279W, strain paf1, hits give low values 0.995 | locus YCL011C, strain gbp2, hits give low values 1 | locus YCL016C, strain dcc1, hits give low values 1.02 | locus YCL029C, strain bik1, hits give low values 1.02 | locus YCL061C, strain MRC1, hits give low values 0.983 | locus YCL069W, strain vba3, hits give low values 0.977 | locus YCR088W, strain abp1, hits give low values 0.974 | locus YDL005C, strain med2, hits give low values 0.974 | locus YDL035C, strain GPR1, hits give low values 1.01 | locus YDL040C, strain nat1, hits give low values 0.964 | locus YDL074C, strain BRE1, hits give low values 1.01 | locus YDL101C, strain DUN1, hits give low values 1.01 | locus YDL185W, strain tfp1, hits give low values 1.03 | locus YDL192W, strain arf1, hits give low values 1.02 | locus YDR001C, strain nth1, hits give low values 0.971 | locus YDR069C, strain doa4, hits give low values 0.971 | locus YDR101C, strain arx1, hits give low values 1.03 | locus YDR137W, strain rgp1, hits give low values 0.973 | locus YDR159W, strain sac3, hits give low values 0.926 | locus YDR162C, strain NBP2, hits give low values 1.01 | locus YDR195W, strain ref2 0.896 | locus YDR297W, strain sur2, hits give low values 0.987 | locus YDR318W, strain mcm21, hits give low values 1.02 | locus YDR334W, strain swr1, hits give low values 0.969 | locus YDR335W, strain msn5, hits give low values 0.967 | locus YDR388W, hits give low values 1.02 | locus YDR392W, strain spt3, hits give low values 1.03 | locus YDR502C, strain sam2, hits give low values 1 | locus YEL003W, strain gim4, hits give low values 0.955 | locus YEL037C, strain rad23, hits give low values 0.955 | locus YEL061C, strain CIN8 (second series), hits give low values 0.964 | locus YEL061C, strain CIN8, hits give low values 1.01 | locus YER015W, strain faa2, hits give low values 0.99 | locus YER016W, strain bim1, hits give low values 0.996 | locus YER110C, hits give low values 1.03 | locus YER111C, strain swi4, hits give low values 0.972 | locus YER155C, strain BEM2 (second series), hits give low values 0.935 | locus YER155C, strain BEM2, hits give low values 1.01 | locus YER167W, strain BCK2, hits give low values 1.01 | locus YFR010W, strain ubp6, hits give low values 0.969 | locus YGL078C, strain dbp3, hits give low values 1.01 | locus YGL086W, strain mad1, hits give low values 1 | locus YGL167C, strain pmr1, hits give low values 0.96 | locus YGL173C, strain kem1, hits give low values 0.959 | locus YGL227W, strain vid30, hits give low values 0.977 | locus YGL240W, strain doc1, hits give low values 0.959 | locus YGL248W, strain PDE1, hits give low values 1.01 | locus YGL253W, strain hxk2, hits give low values 0.983 | locus YGR135W, strain pre9, hits give low values 1.02 | locus YGR229C, strain SMI1, hits give low values 1.02 | locus YGR252W, strain gcn5, hits give low values 1.03 | locus YHR013C, strain ard1, hits give low values 0.979 | locus YHR027C, strain rpn1, hits give low values 0.989 | locus YHR030C, strain SLT2, hits give low values 1.01 and 1 | locus YHR079C, strain IRE1 (second series), hits give low values 1.03 | locus YHR079C, strain IRE1, hits give low values 1 | locus YHR094C, strain hxt1, hits give low values 1.02 | locus YHR129C, strain ARP1, hits give low values 1.01 | locus YHR142W, strain chs7, hits give low values 0.966 | locus YHR200W, strain rpn10, hits give low values 1.02 | locus YIL066C, strain RNR3, hits give low values 1.01 | locus YIL073C, strain SPO22, hits give low values 1.06 | locus YIL125W, strain kgd1, hits give low values 1.02 | locus YIR030C, strain dcg1, hits give low values 1.03 | locus YJL092W, strain hpr5, hits give low values 0.978 | locus YJL095W, strain BCK1 (second series), hits give low values 0.974 | locus YJL095W, strain BCK1, hits give low values 1.02 and 0.989 | locus YJL115W, strain asf1, hits give low values 0.967 | locus YJL129C, strain trk1, hits give low values 0.931 | locus YJL134W, strain LCB3, hits give low values 1.01 | locus YJL154C, strain vps35, hits give low values 0.962 | locus YJL164C, strain tpk1, hits give low values 1 | locus YJL166W, strain qcr8, hits give low values 0.953 | locus YJL168C, strain set2, hits give low values 1.02 | locus YJL187C, strain SWE1 (second series), hits give low values 1.02 | locus YJR043C, strain POL32, hits give low values 0.998 | locus YJR066W, strain TOR1, hits give low values 0.992 | locus YJR075W, strain HOC1, hits give low values 1.01
